Drawing on PubChem BioAssay (NCI), this text covers growth for 14 molecules.

Values joined by “and” are separate entries in the source; they are usually repeats but may differ in a detail not shown here. Equal values may be shown once. Compounds without any hit were thinned out: in the full panel of roughly 83,000, 20% have a hit.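 Interpretation: 100, growth as untreated; towards 0, rising growth inhibition; 0, no net growth; 0 to -100, cell death. Compounds scoring below 10 were considered active.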 Active and inactive are the calls of the source.

Assay in all cases: NCI-60 one-dose screen, 48 h (100 = growth as untreated, 0 = no growth, -100 = all killed)
The test system of assay [1] is T-47D breast. To be noted: 10 µM.
In assay [2] the test system is BT-549 breast. To be noted: 10 µM.
Assay [3] has as its system MDA-MB-435 melanoma. The following applies: 10 µM.
Assay [4] relates to SW-620 colon. The following applies: 10 µM.
Assay [5] relates to MCF7 breast.
Assay [6] has as its system HCT-116 colon. To be noted: 10 µM.
Assay [7] relates to HCC-2998 colon. The following applies: 10 µM.
In assay [8] the test system is KM12 colon. To be noted: 10 µM.

Regarding `NNc1ccc2ccccc2c1`, the growth in assay [1] was 70.2% (inactive) and 98.5% (inactive); in assay [2], 96.4% (inactive); in assay [3] it was 98.8% (inactive) and 103% (inactive); in assay [4], 96.1% (inactive); in assay [5] (10 µM) it was 74.8% (inactive) and 80.2% (inactive); in assay [6] it was 102% (inactive) and 90.2% (inactive). In addition, the growth in assay [7] is 98% (inactive); in assay [8], 74.3% (inactive) and 98.7% (inactive).

Consider `COc1cccc2c1C(=O)c1c(O)c3c(c(O)c1C2=O)C[C@@](O)(C(C)=O)C[C@@H]3OC1CC(N)C(O)C(C)O1` (stereo partly specified), for which the growth was -16.3% (active) in assay [1]; -87.2% (active) in assay [3]; -3.91% (active) in assay [4]; -9.83% (active) in assay [5] (10 µM); -90.1% (active) and -89.5% (active) in assay [5] (50 µM); -37.5% (active) in assay [6]. The growth in assay [7] is -86% (active); in assay [8], -8.88% (active).

For the molecule `Oc1ccc(N=Nc2ccccn2)c(O)c1`, the growth in assay [1] is 37.3% (inactive); in assay [3] it was 32.5% (inactive); in assay [4], 32.9% (inactive); in assay [5] (10 µM), 14.5% (inactive); in assay [6], 18.7% (inactive); in assay [7], 30% (inactive). For the same molecule, the growth in assay [8] was 26.9% (inactive).

For `CCCCCC(C)c1ccc(O)c(C)c1` (stereo unspecified), the growth in assay [1] is 101% (inactive); in assay [2] it was 99.7% (inactive); in assay [3] it was 105% (inactive); in assay [4] it was 105% (inactive); in assay [5] (10 µM), 92% (inactive); in assay [6] it was 95.8% (inactive). The growth was 103% (inactive) in assay [7] and 106% (inactive) in assay [8].

Turning to `CC(=O)Nc1cc(C)ccc1C`, the growth in assay [1] is 107% (inactive); in assay [2], 112% (inactive); in assay [3], 102% (inactive); in assay [4] it was 96.4% (inactive); in assay [5] (10 µM), 105% (inactive); in assay [6], 96.9% (inactive). For the same molecule, the growth in assay [7] is 100% (inactive); in assay [8], 97.4% (inactive).

As for `NC1=C(Cl)C(=O)c2ccccc2C1=O`, the growth in assay [1] was 86.8% (inactive); in assay [3], -87.5% (active); in assay [4], 86.8% (inactive); in assay [5] (10 µM), 48.3% (inactive); in assay [6], 54.4% (inactive); in assay [7] it was 101% (inactive). Also, in assay [8], the growth was 65.3% (inactive).

`O=C(C(=Cc1ccccc1)C(=O)c1ccccc1)c1ccccc1`: the growth in assay [1] was 65.5% (inactive) and 74.7% (inactive); in assay [2], 66% (inactive) and 103% (inactive); in assay [3], 63.5% (inactive) and 104% (inactive); in assay [4], 44.3% (inactive) and 84.4% (inactive); in assay [5] (10 µM) it was 25.1% (inactive) and 89.3% (inactive); in assay [6], 18.3% (inactive) and 62.2% (inactive). Also, the growth was 92.4% (inactive) and 129% (inactive) in assay [7]; 47.8% (inactive) and 88.9% (inactive) in assay [8].

In the case of `COc1c(O)cc2oc3cc(O)c(CC=C(C)C)c(O)c3c(=O)c2c1CC=C(C)C`, the growth in assay [1] was 48% (inactive); in assay [3], 70.1% (inactive); in assay [4] it was 60.9% (inactive); in assay [5] (10 µM) it was 16.8% (inactive); in assay [6] it was 23.7% (inactive); in assay [7], 42.1% (inactive). The growth in assay [8] was 38.1% (inactive).

Take `OC(CN1CCCC2CCCCC21)c1cc2ccccc2c2ccccc12` (stereo unspecified): the growth in assay [1] was 14.9% (inactive); in assay [3], 32% (inactive); in assay [4], 27.1% (inactive); in assay [5] (10 µM), 7.24% (active); in assay [6] it was 1.99% (active); in assay [7], 13.5% (inactive). Besides, the growth in assay [8] is 15.9% (inactive).

For `CCN(CC)c1ccc(NC(C(=O)c2ccccc2)c2ccccc2)cc1` (stereo unspecified), the growth in assay [1] is 8.44% (active); in assay [3], 3.95% (active); in assay [4], 6.54% (active); in assay [5] (10 µM), 11.1% (inactive); in assay [6], -19.6% (active); in assay [7], 65.1% (inactive). Further, in assay [8], the growth is 65.1% (inactive).

For `OCC(O)C(O)C(O)C(/C=N/Nc1ccccc1)=N/Nc1ccccc1` (stereo unspecified), the growth in assay [1] was 57.9% (inactive); in assay [2], 88.9% (inactive); in assay [3] it was 78% (inactive); in assay [4] it was 88.3% (inactive); in assay [5] (10 µM), 88.3% (inactive); in assay [6] it was 84.4% (inactive). In addition, the growth in assay [7] is 84.2% (inactive); in assay [8], 75.1% (inactive).

In the case of `O=[N+]([O-])C1=C(c2ccccc2)SC=C(c2ccccc2)S1`, the growth in assay [1] was 51.9% (inactive); in assay [3], 75.3% (inactive); in assay [4], 62.5% (inactive); in assay [5] (10 µM), 51.6% (inactive); in assay [6], 67% (inactive); in assay [7] it was 108% (inactive). Moreover, in assay [8], the growth is 81.3% (inactive).

Regarding `CCCCCCCCCCCCSC(=NC)NC`, the growth in assay [1] is -7.65% (active) and 49.6% (inactive); in assay [2], 45.3% (inactive) and 86.4% (inactive); in assay [3], -15.7% (active) and 43.4% (inactive); in assay [4], -25.5% (active) and 32.3% (inactive); in assay [5] (10 µM), -9.44% (active) and 22.6% (inactive); in assay [6] it was 1.94% (active) and 47.4% (inactive). The growth is -54.8% (active) and -34.7% (active) in assay [7]; 17.1% (inactive) and 44.8% (inactive) in assay [8].

As to `CC[N+](CC)=c1ccc2nc3c(cc(N)c4ccccc43)oc-2c1`, the growth in assay [1] was -44% (active); in assay [2], -53.4% (active); in assay [3], -82.2% (active); in assay [4] it was -25.2% (active); in assay [5] (10 µM) it was -46.3% (active); in assay [6], -27.1% (active). For the same molecule, the growth in assay [7] was -78% (active); in assay [8] it was -44.2% (active).
